SARS PLP yeast: inhibitors of SARS-CoV papain-like protease in yeast; S. cerevisiae expressing SARS-CoV PLpro, growth rescue; Potency, µM (highest dose often 32.9 µM), for the others: top-dose activity, positive = growth rescue, hits mostly activators; 330,000 tested, 0.19% active; AID 485353; calls by dose curve; also: potency is read from the fitted curve at half-maximal effect; 0% is about no effect; nearly all actives have a fitted effect of over 55% in size
HCV inh: blocks hepatitis C virus. Huh7.5.1 HCVcc-Cre infection, luciferase reporter, 44 h. Potency, µM (highest dose often 41.8 µM), without a hit: at the top dose activity change, negative = inhibition, actives largely listed as inhibitors. 340,000 tested, 3.4% active; active = well fitted inhibition curve with a large enough effect; inconclusive = small, poorly fitted or top-dose-only effect, or another doubt; inactive = no such curve, though single readings can be large or run the other way; also: potency is read from the fitted curve at half-maximal effect; % is scaled to controls: 0 for no effect and ±100 for the full control effect
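Luciferase read-out (15 sec integration) after a 15 min room-temperature substrate step quantifies HCVcc-Cre infection. Cells, 1,000 per well, had compound added 4 h post-plating, then virus at ~0.5 moi, and were cultured 44 h.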
HCMV antiviral: blocks human cytomegalovirus replication | HFF cells, HCMV-luciferase reporter, 72 h; hits give low values | activity change, negative = inhibition, % at 57.5 µM | 410,000 tested, 4.5% active | AID 1259415; in the data active = activity change below about -60%; inconclusive = no clear call, values can overlap the other calls; inactive = above about -39%; also: % is scaled to controls: 0 for no effect and ±100 for the full control effect
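HFF cells seeded 16 h at 37C, treated with compounds, infected with luciferase-reporter HCMV at MOI 1 PFU/cell; luciferase read at 72 h post infection, normalized to buffer-only and Salinomycin controls.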
FMDV inh: foot and mouth disease virus antiviral activity | FMDV antiviral cell-based qHTS | Potency, µM (doses to about 57.9 µM), for inactives: at the highest dose activity change, negative = inhibition, usual class: inhibitors | 410,000 tested, 1.2% active | AID 1159524; calls by dose curve; tested in HEK293T cells; also: read-out not given here; potency is read from the fitted curve at half-maximal effect; % is scaled to controls: 0 for no effect and ±100 for the full control effect; nearly all actives have a fitted effect of over 45% in size
MARV entry inh: inhibitors of Marburg virus binding or cell entry; Marburg virus pseudotyped entry inhibition, cell reporter; Potency, µM (titrated, usually from 37.8 µM), inactives show at the top dose activity change, negative = inhibition, most hits filed as inhibitors; 300,000 tested, 1.8% active; calls by dose curve; tested in HEK293 cells; also: potency is read from the fitted curve at half-maximal effect; % is scaled to controls: 0 for no effect and ±100 for the full control effect
LASV entry inh: blocks Lassa virus binding to or entry into cells | Potency, µM (top dose mostly 37.9 µM), for inactives: at the highest dose activity change, negative = inhibition, usual class: inhibitors | Lassa virus pseudotype entry inhibition, cell reporter | 300,000 tested, 1.2% active | AID 540256; calls by dose curve; tested in HEK293 cells; also: potency is read from the fitted curve at half-maximal effect; % is scaled to controls: 0 for no effect and ±100 for the full control effect; nearly all actives have a fitted effect of over 50% in size
An asterisk follows results filed as active; ? = inconclusive; . = no result given; + = active, no number; [ ] = remark or other dose. Shown are actives, neighbours in structure and some others; about 8% of the full set was active somewhere.

SMILES | SARS PLP yeast | HCV inh | HCMV antiviral | FMDV inh | MARV entry inh | LASV entry inh
COc1ccc(-c2nc3cnc(Nc4cccc(OC(F)(F)F)c4)cc3n2C)cc1OC | . | . | 7 | . | . | .
Cc1cccc(-n2c3nc(=O)[nH]c(=O)c-3cc3c(Cl)cccc32)c1C | . | . | -2 | ? | . | -1%[46.1 µM]
COC(=O)[C@H](C=C[C@H](C)Cc1cc(Br)cc(OCc2ccccc2)c1OC)OCc1ccccc1 | . | . | . | . | -15%[14.2 µM] | .
CCOC(=O)N1CCN(C(=O)C2CCCN(S(=O)(=O)c3cc(C)ccc3OC)C2)CC1 (centres undefined) | 4% | 6% | 20 | . | 10% | 3%
O=C(CCCN1C(=O)/C(=C/c2ccccc2Cl)SC1=S)N1CCCC1 | -25% | ? | -109* | ? | . | .
CN1/C(=C\C(=O)C[n+]2cccc(C(N)=O)c2)C(C)(C)c2ccccc21 | -7% | 7% | -33 | -17% | -2%[46.1 µM] | 3%[46.1 µM]
COCCNC(=O)/C(C#N)=C/c1cc(C)n(-c2ccc(C)cc2)c1C | 0% | 10µM* | 16 | 13% | ? | ?
COc1cccc(C(=O)N(Cc2cc3ccc(C)cc3nc2N(C)C)C2CC2)c1OC | . | . | . | -11% | . | .
O=C1C(=Cc2cccc(O)c2O)SC(=S)N1CCCN1CCOCC1 | . | . | -97* | 0% | . | .
CC(NC(=O)c1ccco1)c1nnc2n1CCN(Cc1ccc(N3CCCC3)cc1)CC2 (centres undefined) | . | . | . | 4% | . | .
COc1ccc(CC2C(=O)Nc3ccc(Br)cc32)cc1OC (centres undefined) | . | . | -20 | -27% | 2%[46.1 µM] | -4%[46.1 µM]
CN1/C(=C\C(=O)C[n+]2ccc(C(=O)c3ccccc3)cc2)C(C)(C)c2ccccc21 | 4% | ? | -95* | -32% | . | .
CCOc1ccc(CNC(=O)C2CCN(S(=O)(=O)c3cn(C)cn3)CC2)cc1 | . | . | 7 | -5% | . | 0%[46.1 µM]
CCN(c1ccc(OC)cc1)S(=O)(=O)c1ccc2[nH]c3c(c2c1)CCCCC3 | . | . | -23 | ? | . | ?
Cc1cccc(N=C2c3cc([N+](=O)[O-])ccc3-c3c2cc([N+](=O)[O-])cc3[N+](=O)[O-])c1 | . | 7.1µM* | 16 | ? | ? | -30%
Cc1cc(C)c(C(=O)/C=C/c2cccs2)c(=O)[nH]1 | 0% | -14% | -64* | 36% | . | .
Cc1ccc(S(=O)(=O)N2CCc3cc(C(=O)Nc4c(C)cccc4C(C)C)ccc32)cc1 | . | . | -1 | -17% | ? | -12%[46.1 µM]
Oc1ccc(Nc2nccc3[nH]c(-c4ccccc4)cc23)cc1 | . | . | -1 | . | . | .
CCOC(=O)[C@]12Cc3ccccc3[C@H]1N(C)C(=O)c1cc(OC)ccc12 | . | . | -97* | ? | . | .
COc1ccc2nc(Sc3c([N+](=O)[O-])nc(C)n3Cc3ccccc3)[nH]c2c1 | 1% | ? | 28 | 16µM* | ? | 16µM*
Oc1ccc(-c2csc(Nc3ncccn3)n2)c(O)c1 | 0% | 13% | 300 | 32% | -26%[46.1 µM] | -22%
O=C(c1ccc2c(c1)N(Cc1ccc(Cl)cc1)C(=O)c1ccccc1S2=O)N1CCN(c2ccccc2F)CC1 (centres undefined) | . | . | -22 | -4% | 16%[46.1 µM] | ?
COc1ccc(-c2nn(-c3ccccc3)cc2C(=O)Nc2cccc(S(=O)(=O)NC3=NCCC3)c2)cc1 | 1% | 11µM* | -11 | 29% | . | .
C=CC(C)=C[C@@]1(C)SC(=O)C(C)=C1O | . | . | . | . | 2% | -18%
COc1ccc(/C=N/NC(=O)c2ccc(C)cc2)cc1CN1CCN(c2ccc(F)cc2)CC1 | 8% | ? | 13 | -16% | 20% | 25%
SMILES | SARS PLP yeast | HCV inh | HCMV antiviral | FMDV inh | MARV entry inh | LASV entry inh
CC(=O)Nc1ccc(Nc2cc3[nH]c(-c4cccc(F)c4)cc3cn2)cc1 | . | . | -34 | . | . | .
O=C1CN=C(c2ccccc2Cl)c2cc(Br)ccc2N1 | . | 6% | -24 | -20% | ? | ?
CC1=C(C(=O)Nc2cccnc2)C(c2ccccc2)n2nc(SCc3ccccc3F)nc2N1 (centres undefined) | . | . | 4 | 6% | ? | -2%[46.1 µM]
CC(=O)NN1C(=O)c2ccc3c4c(ccc(c24)C1=O)C(=O)N(NC(C)=O)C3=O | 8% | 10µM* | -104* | -19% | . | .
COc1cc(S(=O)(=O)n2ccnc2C(C)C)ccc1Br | . | . | 3 | 0% | ? | ?
CCOC(=O)c1c(NC(=O)CSC2=NN3CCCC(=O)N=C3S2)sc2c1CCCCC2 | 1% | 8.9µM* | 63 | -45% | 2% | 19%
O=C(COCc1cc(-c2cccs2)on1)NCc1ccccc1Cl | . | . | 1 | 5% | . | 10%[46.1 µM]
Cc1ccc(NC(=O)CCc2nc3cccnc3n2-c2ccccc2)cc1Cl | . | . | ? | -22% | -1%[46.1 µM] | -18%[46.1 µM]
Cc1ccc(Oc2nnc(-c3ccccc3)c3ccccc23)cc1 | 2% | 35µM* | -37 | 3% | 5% | 0%
Cc1ccc(NC(=O)CCNS(=O)(=O)c2ccc3c(c2)CCN3C(=O)C2CC2)c(Cl)c1 | . | . | -18 | -15% | . | -5%[46.1 µM]
CCN(CC)c1ccc(S(=O)(=O)N2CCOCC2)cc1NC(=O)CN1CCc2ccccc2C1 | 0% | ? | -70* | ? | ? | ?
O=[N+]([O-])c1ccccc1-c1ccc(/C=N/n2cnnc2)o1 | 3% | . | 1 | 2% | ? | 19%[14.3 µM]
CCN1CCc2c(sc(NC(=O)C3COc4ccccc4O3)c2C(N)=O)C1 (centres undefined) | 10% | . | -71* | 25% | 4% | -3%
CN1/C(=C\C(=O)COC(=O)c2ccc(O)c(O)c2)C(C)(C)c2ccccc21 | 3% | ? | -79* | 0% | ? | ?
CC(=O)N1CCc2c(sc(NC(=O)C3COc4ccccc4O3)c2C(N)=O)C1 (centres undefined) | -2% | ? | 37 | 8% | 1%[46.1 µM] | -5%[46.1 µM]
Cc1ccc(NC(=O)c2ccccc2NS(=O)(=O)c2ccc(F)cc2)cc1S(=O)(=O)N1CCCCC1 | 0% | ? | -98* | ? | ? | ?
COC(=O)c1ccc(S(=O)(=O)N2CCCN(Cc3ccccc3)CC2)n1C | 0% | -9% | -4 | -17% | 1% | ?
CCc1nnc(NC(=O)c2cc(=O)c3cc(C)ccc3o2)s1 | . | . | 25 | 10% | ? | 15%[46.1 µM]
C=CCNC(=O)/C(C#N)=C/c1ccc(OS(=O)(=O)c2ccc(C)cc2)c(OC)c1 | -72% | 13% | -99* | 20µM* | ? | 13µM*
O=C(CS(=O)c1ccc(C(F)(F)F)cc1[N+](=O)[O-])Oc1ccccc1 (centres undefined) | -50% | ? | ? | 28µM* | ? | ?
C#CCN1C(=O)[C@@H](C)[C@@](C#N)(C(=O)OC)[C@H]1c1ccc(OC)cc1 | . | . | 1 | . | . | .
C[C@]12C=CC(=O)C=C1CCC1C2=CC[C@]2(C)[C@@H](C(=O)CN3CCN(c4cc(N5CCCC5)nc(N5CCCC5)n4)CC3)CC[C@@H]12 (some centres undefined) | . | . | . | . | 5.6µM* | .
COc1cccc(-c2nc(CS(=O)(=O)CC(=O)Nc3ccccc3C)c(C)o2)c1 | -11% | ? | 0 | -14% | ? | -4%[46.1 µM]
Cc1c(C(=O)N2CCCCC2)c(S(=O)(=O)N2CCC(C)CC2)c(C)n1C | 11% | 31% | + | 4% | ? | -13%[46.1 µM]
COc1ccc(OC)c(-c2cc(C(=O)NCCc3ccccc3)c3c(-c4ccc(C)cc4)[nH]nc3n2)c1 | . | . | 3 | 1% | . | 6%[46.1 µM]

Compound activity as filed in PubChem BioAssay.
